Out of some 320,000 compounds screened, about 22,000 (6.9%) were called active. Another 27% or so got no clear call; they are omitted. This is one part of a sample in which actives are shown more often than they occur. Values without a mark were called inactive. Calls come from the whole dose curve; as a rule, active = well fitted inhibition curve with a large enough effect; inconclusive = small, poorly fitted or top-dose-only effect, or another doubt; inactive = no such curve, though single readings can be large or run the other way.
Experiment: Primary qHTS for delayed death inhibitors of the malarial parasite plastid, 96 hour incubation
Details: P. falciparum luciferase reporter growth; series mostly up to 28.7 µM; activity change, negative = inhibition: at the top concentration
Summary of the method: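 Two parasite generations (96 h, 37 C, 5% CO2) of compound exposure in infected erythrocytes (0.05% parasitemia, 2% hematocrit). Luciferase-reporter P. falciparum; decreased luminescence indicates inhibited growth, aimed at apicoplast-acting delayed death.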
% is set by controls: 0 for no effect and ±100 for the full control effect; potency is the fitted concentration of half-maximal effect.

Row | Compound | activity change, negative = inhibition [%] | Potency
1 | CCCOc1ccc(CNC(=O)C2CCN(c3nn4c(=O)cc(C)nc4s3)CC2)cc1 | – | 11.7 µM (active)
2 | COCc1c(C(=O)OCC(=O)Nc2ccc(OC(F)F)cc2)oc2ccccc12 | -20.6 | –
3 | CN(CC(=O)Nc1ccc(Cl)cc1)C(=O)c1ccc(COc2ccccc2)cc1 | 7.05 | –
4 | COc1ccc(-c2nn(-c3ccccc3)cc2/C=C\C(=O)Nc2ccc(C(=O)O)cc2)cc1 | 23.8 | –
5 | O=C(NCCc1ccc(F)cc1)c1ccc2nccnc2c1 | 351 | –
6 | O=C(Nc1ccc(N2CCOCC2)c(Cl)c1)c1ccc(S(=O)(=O)N2CCOCC2)cc1 | 6.03 | –
7 | CN(C(=O)COC(=O)Cn1cnc2c1c(=O)n(C)c(=O)n2C)C1(C#N)CCCCC1 | 14.8 | –
8 | Cc1ccc(S(=O)(=O)NCCC(=O)NNC(=O)C2COc3ccccc3O2)cc1 (configuration not stated) | -4.98 | –
9 | COC(=O)c1cc(NC(=O)c2cccnc2)ccc1N1CCOCC1 | -4.07 | –
10 | O=C(CSC(=S)N1CCOCC1)c1cc(Br)cc(Br)c1O | 26.6 | –
11 | COc1ccc(CNC(=O)CN(C(=O)c2csnn2)c2cnc3ccccc3c2)cc1 | -6.61 | –
12 | Cc1ccc2occ(/C=N/NC(=O)c3ccccc3C)c(=O)c2c1 | – | 11.7 µM (active)
13 | COc1ccc(-c2n[nH]c3c2CN(C(=O)c2ccc(F)cc2)CC3)cc1 | 52 | –
14 | C#CCOCCOCCOCCNc1nc(N2CCN(C(=O)[C@H](CCC(=O)O)n3cc(C(N)CO)nn3)CC2)nc(N2CCN(C(=O)[C@H](CCCCN)n3cc(C(N)CC(C)C)nn3)CC2)n1 (some centres not stated) | 79.2 | –
15 | CCOc1ccc(CN2CCN(Cc3ccc4cc(F)ccc4n3)CC2CCO)cc1 (configuration not stated) | – | 13.1 µM (active)
16 | O=S(=O)(NC1CCCCC1N1CCC(O)CC1)c1ccc(Cl)cc1 (configuration not stated) | 23.1 | –
17 | O=C(COC(=O)c1ncc(Cl)c(Cl)c1Cl)NCc1cccs1 | 26 | –
18 | CCOC(=O)c1c(-c2ccccc2)oc2cc(Br)c(O)cc12 | 1.74 | –
19 | CC(CCc1ccc(O)cc1)NCc1ccc(Cl)cc1Cl (configuration not stated) | 22.2 | –
20 | CCC(C)NC(=O)C1CCC(=O)N1Cc1ccc(C)cc1 (configuration not stated) | – | 11.7 µM (active)
21 | COc1ccc(Cn2c(=S)[nH]c3cc(C(=O)NCCCN4CCOCC4)ccc3c2=O)cc1 | 12.8 | –
22 | COc1ccc(N=C2SC(C(=O)Nc3ccc(F)cc3)CC(=O)N2C)cc1 (configuration not stated) | 3.01 | –
23 | Fc1ccc(/C=N/Nc2nc(-c3cccnc3)nc3ccccc23)cc1 | 0 | –
24 | COc1ccccc1-c1nnc(SCC(=O)Nc2ccccc2)o1 | 41.6 | –
25 | COc1cc2c(cc1OC)/C(=C/C(=O)c1ccc(NC(C)=O)cc1)NCC2 | 2.38 | –
26 | CCN1C(=O)C(=O)N(CC(=O)Nc2cc(C)ccc2C)C1=O | -1.34 | –

Row | Compound | activity change, negative = inhibition [%] | Potency
27 | Cc1ccc(Nc2nnc(SC(C)C(=O)NC3CC3)s2)cc1 (configuration not stated) | – | 14.7 µM (active)
28 | CCc1cccc(NC(=O)COC(=O)c2cc(=O)c3ccccc3o2)c1 | 20.8 | –
29 | COc1cccc(/C=C2/SC(=S)N(CC(=O)NC3C=CS(=O)(=O)C3)C2=O)c1 (configuration not stated) | 37.3 | –
30 | COc1ccc(CCN2C(=O)C3CC=C(C)CC3C2=O)cc1OC (configuration not stated) | 17.6 | –
31 | COc1cc(OC)cc(/C(N)=N/O)c1 | 110 | –
32 | CC1CCC(NS(=O)(=O)c2ccc3c(c2)CC(=O)N3)CC1 (configuration not stated) | -7.2 | –
33 | O=C(CSc1ccc(C(F)(F)F)cc1[N+](=O)[O-])NCCOc1ccccc1 | – | 13.1 µM (active)
34 | O=C(NCc1ccc(F)cc1)C1CCC(CNc2c(N3CCOCC3)c(=O)c2=O)CC1 (configuration not stated) | -22.9 | –
35 | CCc1ccc(S(=O)(=O)Nc2ccc(C)c(NS(C)(=O)=O)c2)cc1 | 4.07 | –
36 | CC1(C)C(C=C(Cl)Cl)C1C(=O)NC(O)C(=O)c1ccccc1 (configuration not stated) | 21.7 | –
37 | CCOC(=O)N1CCN(C(=S)Nc2ccc(C)cc2C)CC1 | 0 | –
38 | COC(=O)c1ccc(N2CCOCC2)c(NC(=O)c2ccc(Br)o2)c1 | 33.6 | –
39 | Cn1c2ccccc2c(=O)c2c(=O)n(Cc3ccco3)c(COc3ccccc3)nc21 | – | 7.38 µM (active)
40 | O=C(COC(=O)c1cc(=O)[nH]c2ccccc12)NCc1cccc(Cl)c1 | -21.9 | –
41 | COc1ccc(CN2CCN(c3ccccc3F)CC2)c(OC)c1 | 13.6 | –
42 | CC[C@]1(O)CC2CN(CCc3c([nH]c4ccccc34)[C@@](C(=O)OC)(c3cc4c(cc3OC)N(C=O)[C@H]3[C@@](O)(C(=O)OC)[C@H](OC(C)=O)[C@]5(CC)C=CCN6CC[C@]43[C@@H]65)C2)C1 (some centres not stated) | – | 0.262 µM (active)
43 | CC(Oc1ccccc1)C(=O)Nc1c2c(nn1-c1ccccc1)CS(=O)C2 (configuration not stated) | -11.3 | –
44 | COc1ccc(N2C(=O)C3CCCN3C2c2cccc(OC)c2)cc1 (configuration not stated) | 7.91 | –
45 | CCOC(=O)CSc1nnc(-c2ccco2)n1C | -14.9 | –
46 | Nc1cc(N)nc(SCc2ccc(Cl)cc2)n1 | 4.96 | –
47 | CN(c1ccccc1)S(=O)(=O)c1ccc(Cl)c(C(=O)NCCc2c[nH]c3ccccc23)c1 | – | 9.28 µM (active)
48 | C1=C(CCNc2ncnc3c2cnn3-c2ccccc2)CCCC1 | – | 0.104 µM (active)
49 | COC(=O)c1ccc(/C=N/NC(=O)C(=O)N2CCCCCC2)cc1 | 14 | –
50 | Nc1ccccc1C(=O)NC1CCCCNC1=O (configuration not stated) | 13.7 | –
51 | CC(C)C(=O)N1c2ccccc2NC2=C(C(=O)CCC2)C1c1ccc(N(C)C)cc1 (configuration not stated) | – | 2.33 µM (active)
52 | Cc1noc(NS(=O)(=O)c2ccc(NC(=O)C34CCC(CC3)C4)cc2)c1C | -16.6 | –
